Shown are actives, neighbours in structure and some others; about 0.24% of the full set was active somewhere.
hcGAS lum – inhibitors of human cGAS. inhibition, % at 12.5 µM. hit rate 0.081% among 290,000. Q8N884. recombinant h-cGAS, ATP depletion, Kinase-Glo luminescence
mcGAS inh – inhibitors of mouse cGAS. recombinant cGAS, Kinase-Glo ATP depletion luminescence. inhibition, % at 12.5 µM. hit rate 0.15% among 160,000
NPYLR7 agonist – activates Aedes aegypti NPYLR7 receptor; AID 1259423; HEK293T NPYLR7/Galpha15, GCaMP6s calcium fluorescence; activation, % at 10 µM; hit rate 0.15% among 270,000; in the data active = activation above about 40%
A number is an active result; 0 = inactive; - = no result given; ! = repeats disagree. Cut-off read from the data, not from the text of the source, unless noted: active = inhibition above about 40%; inactive = the rest.

SMILES | hcGAS lum | mcGAS inh | NPYLR7 agonist
N#CC(C#N)=Cc1ccc(O)cc1 | 0 | - | 0
CN1CCN2C[C@@H](NC(=O)c3onc4ccccc34)C[C@H]2C1 | 0 | 0 | 0
O=C(c1ccccc1F)N1CCSC12CCNCC2 | 0 | - | 0
COC(C)(C)C(=O)N1CCN2CCNC(=O)C2C1 (configuration not stated) | 0 | 0 | 0
O=c1c(O)c(-c2ccc(O)c(O)c2)oc2c(O)c(O)cc(O)c12 | 47 | - | 0
Clc1nc(N2CCNCC2)c2[nH]cnc2n1 | 0 | - | 0
Oc1c(Cl)c(Cl)c(Cl)c(Cl)c1Cl | 70 | - | 0
CCn1nc(-c2cccs2)nc2c(=O)n(C)c(=O)nc1-2 | 0 | 59 | 0
COC(=O)C(CCSC)NC(=O)c1cn(C2CCCCC2)nn1 (configuration not stated) | 0 | 0 | 0
COc1cccc(CC(=O)N2CCN(C(c3ccc(F)cc3)c3ccc(F)cc3)CC2)c1 | 0 | 0 | 0
N#Cc1cccc(-c2ccc(=O)n3c2[C@@H]2C[C@@H](CN(S(=O)(=O)c4ccccc4)C2)C3)c1 | 0 | 0 | 0
O=C(c1cccc2cnccc12)N1CCC2(CC1)NCCNC2=O | 0 | 0 | 0
O=[N+]([O-])c1cc([As](=O)(O)O)ccc1O | 83! | - | 0
O=[N+]([O-])c1c(Cl)ccc2c1no[n+]2[O-] | 61 | 93 | 0
Cc1cccc2nc(C(=O)Nc3ccc(C#N)c(Cl)c3)cn12 | 0 | 0 | 0
Cc1ccc(N2C(=O)NC(=O)/C(=C/c3cn(C)c4ccccc34)C2=O)cc1 | 0 | 0 | 0
O=[N+]([O-])c1cc(O)c(O)c([N+](=O)[O-])c1 | 0 | 0 | 0
N#Cc1ccc(NCC(=O)N2CCCC2)cc1C(F)(F)F | 0 | - | 0
O=[N+]([O-])c1ccc(O)c(Cl)c1 | 0 | - | 0
O=c1c2ccccc2nc(CCl)n1-c1ccc(F)cc1 | 0 | 48 | 0
